# Screening data as filed in PubChem.
# tim10-1 inh: growth inhibitors of tim10-1 mutant yeast, primary screen, luminescence, uHTS. S. cerevisiae tim10-1 ts strain growth, BacTiter-Glo, 24 h. inhibition, % at 20 µM. actives 2.2% (n = 330,000). AID 463190, 2010;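 active = inhibition of at least 40%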;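 also: mutant grown at 25 °C; 0% = DMSO wells with yeast and 100% = wells holding no yeast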
# tim23-1 inh: growth inhibitors of tim23-1 mutant yeast, primary screen, luminescence, uHTS. S. cerevisiae tim23-1 growth, BacTiter-Glo luminescence, 24 h. inhibition, % at 20 µM. actives 1.3% (n = 330,000). AID 463212, 2010;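 active = growth inhibition of the mutant yeast at or above 50%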;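 also: temperature-sensitive mutant grown at 25 °C; plate controls were DMSO-treated mutant yeast for no effect and medium wells lacking yeast for full effect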
# NALP3 yeast inh: NALP3 inflammasome inhibitors in reconstituted yeast, primary screen, luminescence, uHTS | inhibition, % at 10 µM | actives 0.39% (n = 330,000) | Yeast reconstituted NLRP3/ASC/caspase-1, beta-gal luminescence, 24 h | AID 2825, 2010;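 active = inhibition of 50% or more; inactive = inhibition below 50%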;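 also: plate controls were induced DMSO wells for no effect and uninduced yeast grown without galactose for full effect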
# TIM10 inh: growth inhibitors of isogenic TIM10 control yeast, primary screen, counter-screen for tim10-1 yeast inhibitor project, luminescence, uHTS | S. cerevisiae TIM10 strain growth, BacTiter-Glo luminescence, 24 h | inhibition, % at 10 µM | actives 1.4% (n = 330,000) | AID 463195, 2010;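 active = inhibition of 40% or more at the single tested concentration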;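 also: wild-type TIM10 isogenic control strain grown at permissive 25 °C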
# NALP1 inh: NALP1 inflammasome inhibitors in reconstituted yeast, colorimetric, S. cerevisiae, triplicate retest. inhibition, % at 10 µM. AID 2071, 2009. actives 0.61% (n = 280,000). S. cerevisiae NALP1/ASC/caspase-1 growth, X-gal OD620, 72 h; in the data active = inhibition mostly above about 24%, no sharp cut-off; inactive = mostly below about 32%
# SKKanGAS inh: S. pyogenes SKKanGAS growth inhibitors in kanamycin, primary screen, streptokinase expression inhibitor project, SKKanGAS strain, BacTiter-Glo luminescence; inhibition, % at 7.5 µM; actives 1.3% (n = 300,000); 6 h;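 active = mean replicate score, as percent of positive control median, at least 50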;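 also: strain carries kanamycin resistance gene driven by streptokinase promoter and grows in 40 µg/ml kanamycin; loss of luminescence reflects streptokinase promoter inhibition or plain growth inhibition; 0% = median of DMSO wells and 100% = positive control at its reference dose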
# TIM10 conf: growth inhibitors of wild-type TIM10 yeast, confirmation, counter-screen for tim10-1 synthetic lethality project, single concentration, luminescence, S. cerevisiae; shares compounds with TIM10 inh; S. cerevisiae tim10 strain growth, BacTiter-Glo luminescence, 24 h; inhibition, % at 10 µM; actives 63% (n = 4,600); AID 463215, 2010;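 active = inhibition of yeast growth at or above a set limit in either of two replicates at 10 µM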;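 also: this counterscreen used the strain with wild-type TIM10; 0% = yeast with DMSO and 100% = medium wells lacking yeast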
# * marks the source's active call; other numbers are inactive results; · = not tested or not shown. The list is not random: actives were taken first. Their share in the collection is about 4.9%.
SMILES,tim10-1 inh,tim23-1 inh,NALP3 yeast inh,TIM10 inh,NALP1 inh,SKKanGAS inh,TIM10 conf
O=C(Nc1cccc(Cl)c1)c1cc(S(=O)(=O)NCCc2ccc(Cl)cc2)ccc1F,29.7,25.7,9.7,41.0*,25.8,41.5,51.5*
O=c1c2ccccc2nc(SCc2ccccc2)n1CC1CCCO1 (configuration not stated),-0.5,27.0,11.4,14.6,·,8.2,·
COc1ccc(CCn2c(-c3ccccc3)nc3c(c(=O)c4ccccc4n3C)c2=O)cc1,-9.3,-6.1,49.6,-8.8,18.5,23.0,·
COc1cc(CN2CCC(n3nccc3NC(=O)C3CCOC3)CC2)ccc1F (configuration not stated),4.8,10.7,7.8,0.6,1.9,-4.7,·
CC(C)n1c(N2CCN(C(=O)Nc3ccccc3)CC2)nc2ccccc21,19.6,24.3,2.9,44.0*,1.7,1.8,43.2*
Oc1[nH]c(=S)sc1C=C1N=c2ccccc2=N1,-23.3,8.0,26.7,-8.6,3.8,6.1,·
Nc1ccc(C(=O)OCc2nc3c(ccc4ccccc43)[nH]2)cc1,29.5,34.5,15.9,47.6*,4.6,-6.2,-3.1
CC12CC(c3ccccc3O1)N(C(=O)c1ccco1)C(=S)N2c1ccc(F)cc1 (configuration not stated),38.2,47.7,-0.8,42.1*,6.4,-3.3,40.0*
CCOc1ccc(NC(=O)CN(C)C(=O)c2n[nH]c(=O)c3ccccc23)cc1OCC,-2.2,-11.6,17.4,8.1,·,·,·
CC1(c2nnc(-c3ccncc3)o2)CC(c2ccc(Cl)cc2)=NO1 (configuration not stated),-17.7,7.4,16.2,-29.2,·,-1.4,·
CC(=O)c1ccc(NC(=O)CSc2nnc3ccc(-c4ccccn4)nn23)cc1,0.0,-27.6,0.0,-14.2,·,-2.3,·
COC(=O)c1ccc(CO/N=C/c2ccc(OC)cc2)o1,19.0,17.6,12.9,-1.8,12.8,1.3,·
COc1cccc(OCC(O)CN2CCN(c3ccccn3)CC2)c1 (configuration not stated),-11.4,-2.1,-7.7,-12.4,28.8,-5.0,·
S=c1nc(-c2sccc2OCc2ccc(Cl)cc2Cl)[nH][nH]1,33.9,-1.2,21.8,40.6*,-16.9,-4.7,29.2*
COc1ccc(Cc2nnc(NC(=O)c3ccccc3F)s2)cc1,34.2,38.7,44.0,11.2,-34.7,0.4,·
CSc1ccc(CN(C)C(=O)CNC(=O)c2ccc3c(c2)OCO3)cc1,18.1,5.2,19.2,-3.9,·,-6.7,·
CCC(=O)Nc1ccc2c(c1)nc1n2CCSC1,19.6,14.5,13.3,-2.1,5.4,1.6,·
N/C(=N\OC(=O)c1ccc2c(c1)OCO2)c1ccc(Cl)cc1,32.7,47.3,45.5,47.8*,12.2,2.1,46.5*
CC(=O)c1c(C(C)=O)c(C)n(NC(=O)c2cccnc2)c1C,9.1,13.6,17.3,89.0*,10.4,0.7,7.4
Brc1ccc(-c2ccc(CNCc3ccccn3)o2)cc1,5.3,11.2,19.2,69.1*,-20.8,66.5*,23.4
CCCN=C1N(CC)C[C@@H]2[C@@H]3C(=O)N(Cc4ccccc4)C(=O)[C@@H]3[C@](Cc3ccccc3)(C(=O)OC)N12,1.1,16.9,·,-5.7,·,·,·
CCOC(=O)c1ccc(N2C(=O)CC(N(C)CCc3ccc(OC)c(OC)c3)C2=O)cc1 (configuration not stated),35.3,35.8,24.9,43.3*,21.2,-6.9,45.8*
O=C(Cn1cnc2ccccc2c1=O)c1ccc2c(c1)OCCO2,26.2,49.8,44.6,44.6*,5.7,-0.8,34.2*
CC(C)(C)c1cc(O)c(C(C)(C)C)cc1O,31.5,45.8,1.1,46.9*,·,1.8,42.0*
CCSc1nnc(-c2ccncc2)o1,13.3,9.5,13.3,-9.4,10.3,6.4,·
SMILES,tim10-1 inh,tim23-1 inh,NALP3 yeast inh,TIM10 inh,NALP1 inh,SKKanGAS inh,TIM10 conf
Oc1ccccc1CN1CCN(C(O)(c2ccccc2)c2ccccc2)CC1,15.5,28.1,27.6,43.4*,21.7,1.3,52.1*
O=C(CSc1ccc(-c2ccccc2)nn1)c1cccs1,21.3,10.5,-47.8,40.9*,16.7,-6.1,16.2
COc1cccc(CNC(=O)c2cc3c(C)nc4ccccc4c3o2)c1,9.1,11.6,11.2,-27.3,4.3,0.0,·
NC(=O)SCC(=O)Nc1cccc(Cl)c1,-9.6,8.3,-11.3,-17.2,17.5,-8.4,·
CC1(C)CC2CC(C)(CN2S(=O)(=O)c2ccc(N)cc2)C1 (configuration not stated),38.5,39.8,-6.5,53.7*,5.6,-4.4,28.5
C[C@]12C(=O)N(c3ccc(F)cc3)C(=O)N1[C@H]1c3ccccc3OC[C@@H]1[C@H]2c1ccccc1,25.9,34.3,5.9,43.7*,·,·,42.6*
O=C(NC(=S)Nc1ccccc1N1CCN(C(=O)c2ccccc2)CC1)c1ccccc1F,28.7,33.4,7.7,25.4,11.9,26.8,·
CCN(C(=O)C1CCCN(c2ncnc3c2nc2n3CCCCC2)C1)c1cccc(Cl)c1 (configuration not stated),37.7,26.2,7.4,9.6,14.8,3.5,·
Nc1nc(Nc2cccc(F)c2)nc2ccccc12,35.5,29.0,15.0,40.0,14.0,3.9,29.9
CCc1ccccc1NC(=O)c1ccc([N+](=O)[O-])s1,37.4,10.9,8.8,49.9*,0.4,-0.3,43.0*
COc1cccc(C(=O)OC(C)CN2CCCC2)c1 (configuration not stated),8.1,8.9,18.1,-11.8,5.0,1.3,·
O=[N+]([O-])c1cc(Cl)cc(/C=N\Nc2ccccn2)c1O,16.4,43.8,28.2,41.4*,-8.3,102.4*,28.5
CC(=O)Nc1nc2c(s1)CCc1ccccc1-2,9.0,10.7,8.6,0.1,21.5,14.6,·
Cc1c(CN2CCC(CO)(CCOc3ccccc3)CC2)[nH]c2c(Cl)cccc12,-40.3,-21.9,20.3,44.2*,11.4,3.5,15.6
Cc1ccc(C23CC4CC(CC(C(=O)NC(C)C)(C4)C2)C3)cc1,19.2,40.1,17.6,44.1*,-13.8,-3.3,29.9
Cc1ccc(S(=O)(=O)c2nc(-c3ccc(F)cc3)oc2N2CCOCC2)cc1,17.0,19.9,-1.6,18.3,9.9,5.2,·
Cc1ccccc1Oc1nc2c(C)cccn2c(=O)c1/C=C(\C#N)C(=O)NC1CCS(=O)(=O)C1 (configuration not stated),18.2,16.6,2.9,40.7*,5.7,-1.8,16.4
CC(=O)Nc1cccc(-c2nnc3c4ccccc4c(C)nn23)c1,17.2,11.2,-7.1,8.5,-15.2,0.5,·
